According to paper PMC5540273 (PLoS ONE, 2017):

Tests used:
Details in all cases: concentration: 1 μM, replicates: in singlicate; n = 1
PIK3CD = system: PIK3CD
PIK3CG = system: PIK3CG
PIK4CB = system: T1, PIK4CB
T1 construct: gene PI4KB

PIKFYVE = system: PIKFYVE
PIM1 = system: PIM1
PIM2 = system: PIM2
PIM3 = system: PIM3
PIP5K1A = system: PIP5K1A
PIP5K1C = system: PIP5K1C
PIP5K2B = system: PIP5K2B
PIP5K2C = system: T2, PIP5K2C
T2 construct: gene PIP4K2C

PKAC-alpha = system: T3, PKAC-alpha
T3 construct: gene PRKACA

PKAC-beta = system: T4, PKAC-beta
T4 construct: gene PRKACB

PKMYT1 = system: PKMYT1
PKN1 = system: PKN1
PKN2 = system: PKN2
PLK1 = system: PLK1
PLK2 = system: PLK2
PLK3 = system: PLK3
PLK4 = system: PLK4
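Further: KINOMEscan kinase panel screen.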

| Structure (SMILES) | %Inh (PIK3CD) [%] | %Inh (PIK3CG) [%] | %Inh (PIK4CB) [%] | %Inh (PIKFYVE) [%] | %Inh (PIM1) [%] | %Inh (PIM2) [%] | %Inh (PIM3) [%] | %Inh (PIP5K1A) [%] | %Inh (PIP5K1C) [%] | %Inh (PIP5K2B) [%] | %Inh (PIP5K2C) [%] | %Inh (PKAC-alpha) [%] | %Inh (PKAC-beta) [%] | %Inh (PKMYT1) [%] | %Inh (PKN1) [%] | %Inh (PKN2) [%] | %Inh (PLK1) [%] | %Inh (PLK2) [%] | %Inh (PLK3) [%] | %Inh (PLK4) [%] |
| --- | --- | --- | --- | --- | --- | --- | --- | --- | --- | --- | --- | --- | --- | --- | --- | --- | --- | --- | --- | --- |
| Clc1cc(Nc2ncnc3cc[nH]c23)ccc1OCc1ccccn1 | 25 | 4 | 34 | 0 | 5 | 10 | 22 | 30 | 0 | 0 | 8 | 23 | 0 | 0 | 23 | 0 | 2 | 23 | 25 | 34 |
| O=C(c1ccc(-c2cc(-c3c[nH]nc3-c3ccccn3)ccn2)cc1)N1CCCC1 [GW792479] | 0 | 0 | 4 | 19 | 100 | 21 | 8 | 0 | 14 | 0 | 97 | 0 | 22 | 0 | 0 | 0 | 0 | 0 | 12 | 0 |
| Cl.Cn1ccc(-c2cccc(Nc3ccnc4cc(-c5nccs5)ccc34)c2)n1 [GW525701] | 0 | 0 | 0 | 30 | 12 | 0 | 0 | 48 | 36 | 14 | 50 | 0 | 0 | 0 | 0 | 0 | 0 | 0 | 0 | 5 |
| COc1ccc(NC(=O)Nc2ccc(C)c(-c3ccc(C(=O)Nc4ccncc4)cc3)c2)cc1 [GSK1398475] | 0 | 0 | 0 | 0 | 0 | 0 | 3 | 0 | 17 | 0 | 0 | 8 | 0 | 0 | 0 | 0 | 0 | 0 | 0 | 0 |
| Fc1ccc(-c2ncn(CCCNCc3ccccc3)c2-c2ccncc2)cc1 | 3 | 4 | 24 | 2 | 10 | 23 | 28 | 0 | 0 | 12 | 3 | 26 | 6 | 27 | 23 | 1 | 0 | 5 | 13 | 32 |
| Cl.c1ccc(Cn2ccc3cc(Nc4ncnc5ccccc45)ccc32)cc1 [GW275568] | 0 | 21 | 24 | 0 | 27 | 1 | 23 | 0 | 34 | 6 | 25 | 18 | 0 | 0 | 26 | 0 | 4 | 0 | 0 | 5 |
| Cl.O=S(=O)(c1cccc(F)c1)c1ccc(Nc2ncnc3cc(Br)sc23)cc1Cl [GSK306886] | 21 | 5 | 6 | 0 | 14 | 0 | 0 | 9 | 70 | 3 | 60 | 0 | 0 | 26 | 19 | 0 | 0 | 0 | 0 | 26 |
| COc1ccc(NC(=O)c2ccc(-c3cc(-c4nnc(C)o4)ccc3C)cc2)cc1 [GW595885] | 0 | 0 | 0 | 13 | 0 | 0 | 0 | 7 | 1 | 10 | 4 | 0 | 13 | 0 | 0 | 0 | 0 | 0 | 0 | 0 |
| O=C(Nc1n[nH]c2nc(-c3ccco3)c(Br)cc12)c1ccc(CN2CCCC2)cc1.O=C(O)[C@H](O)[C@@H](O)C(=O)O [SB-742352] | 0 | 5 | 40 | 0 | 0 | 0 | 0 | 0 | 0 | 0 | 0 | 0 | 0 | 0 | 0 | 21 | 0 | 0 | 0 | 3 |
| O=C(NCCCN1CCCC1=O)c1cnc(NCc2cc(Cl)ccc2Cl)nc1NC1CCNCC1 | 0 | 7 | 0 | 30 | 0 | 0 | 4 | 0 | 12 | 0 | 2 | 0 | 0 | 0 | 20 | 11 | 0 | 0 | 0 | 5 |
| O=C(CCO)NCCn1ccc2ncnc(Nc3ccc(Oc4cccc(C(F)(F)F)c4)c(Cl)c3)c21 | 0 | 0 | 0 | 34 | 0 | 0 | 0 | 0 | 41 | 5 | 26 | 0 | 12 | 10 | 0 | 1 | 0 | 0 | 0 | 0 |
